This passage reports growth inhibition results from PubChem BioAssay (NCI).

SMILES strings stand for the structures. About 79,000 compounds went through this panel and 15% of them were active in at least one assay; those are over-represented in the sample as a whole. Values without a mark were called inactive. Activity calls are given as the source filed them. Rule as the data show it: active = growth inhibition above about 70%; inactive = the rest.

Assay [1] can be described thus: NCI Yeast Anticancer Drug Screen. Data for the rad50 strain (AID 155).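 Also: 0% = growth of vehicle-only cultures of the same strain.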 As to conditions: S. cerevisiae rad50 strain growth inhibition, active compounds read high. Put shortly:
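Compounds were tested on a yeast strain with an engineered DNA damage repair alteration; the reported value is growth inhibition normalised to vehicle treatment.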

Assay [2] can be described thus: NCI Yeast Anticancer Drug Screen. Data for the mec2-1 strain (AID 157). As to conditions: S. cerevisiae mec2-1 strain, active compounds read high. Put shortly: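 Strain: mec2-1 (DNA repair/cell cycle alteration). Compound exposure, then growth measured; inhibition expressed relative to vehicle.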
The nature of assay [3]: NCI Yeast Anticancer Drug Screen. Data for the sgs1 mgt1 strain (AID 161).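 Also: 0% = growth of cultures given vehicle only.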 As to conditions: S. cerevisiae sgs1 mgt1 strain, active compounds read high. In short, it runs like this:
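Read-out: growth inhibition vs vehicle controls. Cells: mutant yeast strain deficient in DNA damage repair.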

Assay [4] is described as follows: NCI Yeast Anticancer Drug Screen. Data for the cln2 rad14 strain (AID 165).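 Also: 0% = growth equal to vehicle treated cultures.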 As to conditions: S. cerevisiae cln2 rad14 strain, active compounds read high. Put shortly:
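Compounds are applied to the cln2 rad14 yeast strain, and growth is then compared with that of vehicle-treated cultures to give inhibition.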

Assay [5] can be described thus: NCI Yeast Anticancer Drug Screen. Data for the bub3 strain (AID 167). As to conditions: S. cerevisiae bub3 mutant strain, active compounds read high. In short, it runs like this:
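Growth of a checkpoint-deficient yeast mutant is measured after compound exposure. Values represent inhibition relative to vehicle.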

Assay [6] can be described thus: NCI Yeast Anticancer Drug Screen. Data for the mlh1 rad18 strain (AID 175). As to conditions: S. cerevisiae mlh1 rad18 strain growth inhibition, active compounds read high. In short, it runs like this:
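Read-out is yeast growth inhibition, calculated against vehicle-only controls. The compound was applied to a strain engineered with DNA damage repair alterations.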

Where [7] appears, read: at 5.0 µM (retest, dose inferred, filed as 0.5).
[8] abbreviates: at 50.0 µM (retest, dose inferred, filed as 5.0).

As for `O=Cc1nc2c3cccnc3ccc2n1Cc1ccccc1`, the growth inhibition in assay [1] (setting [7]) is -4%; in assay [1] (setting [8]), 24%; in assay [1] (at 50.0 µM), 0.05%; in assay [2] (setting [7]), -17%; in assay [2] (setting [8]) it was 8%; in assay [2] (at 50.0 µM), -18.8%. Moreover, the growth inhibition in assay [3] (setting [7]) was -17%; in assay [3] (setting [8]), 15%; in assay [3] (at 50.0 µM), 35.4%; in assay [4] (setting [7]) it was -2%; in assay [4] (setting [8]), 5%; in assay [4] (at 50.0 µM) it was 26.7%. For the same compound, the growth inhibition in assay [5] (setting [7]) is 0%; in assay [5] (setting [8]), 11%; in assay [5] (at 50.0 µM), 57.4%; in assay [6] (setting [7]) it was 8%; in assay [6] (setting [8]), 34%; in assay [6] (at 50.0 µM) it was 40.9%.
With `NC(=O)N/N=C1/CC2CCCCC2c2ccccc21` (configuration not stated), the growth inhibition was 12% in assay [1] (setting [7]); 92% (active) in assay [1] (setting [8]); 67.8% in assay [1] (at 50.0 µM); -4% in assay [2] (setting [7]); 86% (active) in assay [2] (setting [8]); 13% in assay [2] (at 50.0 µM). In addition, the growth inhibition was -2% in assay [3] (setting [7]); 66% in assay [3] (setting [8]); 58% in assay [3] (at 50.0 µM); 0% in assay [4] (setting [7]); 69% in assay [4] (setting [8]); 19.2% in assay [4] (at 50.0 µM). Also, the growth inhibition in assay [5] (setting [7]) is 0%; in assay [5] (setting [8]), 94% (active); in assay [5] (at 50.0 µM), 86.2% (active); in assay [6] (setting [7]), -6%; in assay [6] (setting [8]), 94% (active); in assay [6] (at 50.0 µM) it was 23.5%.
Turning to `O=C1C=CC(=O)N1c1ccccc1` (tested in a mixture with another compound), the growth inhibition is 0% in assay [1] (setting [7]); 20% in assay [1] (setting [8]); 91% (active) in assay [1] (at 50.0 µM); -1% in assay [2] (setting [7]); 32% in assay [2] (setting [8]); 92.8% (active) in assay [2] (at 50.0 µM). In addition, the growth inhibition is 0% in assay [3] (setting [7]); 39% in assay [3] (setting [8]); 94.4% (active) in assay [3] (at 50.0 µM); -3% in assay [4] (setting [7]); 34% in assay [4] (setting [8]); 93.8% (active) in assay [4] (at 50.0 µM). Moreover, the growth inhibition in assay [5] (setting [7]) was -15%; in assay [5] (setting [8]) it was 77% (active); in assay [5] (at 50.0 µM), 95.2% (active); in assay [6] (setting [7]), -1%; in assay [6] (setting [8]) it was 22%; in assay [6] (at 50.0 µM), 77.2% (active).
As for `COc1ccc2c(c1)nc1ccc(Cl)cc1[n+]2C`, the growth inhibition is -6% in assay [1] (setting [7]); 61% in assay [1] (setting [8]); 82.2% (active) in assay [1] (at 50.0 µM); 2% in assay [2] (setting [7]); 64% in assay [2] (setting [8]); 84.1% (active) in assay [2] (at 50.0 µM). In addition, the growth inhibition is -2% in assay [3] (setting [7]); 55% in assay [3] (setting [8]); 82.2% (active) in assay [3] (at 50.0 µM); -7% in assay [4] (setting [7]); 52% in assay [4] (setting [8]); 83.1% (active) in assay [4] (at 50.0 µM). The growth inhibition is 7% in assay [5] (setting [7]); 70% (active) in assay [5] (setting [8]); 92.2% (active) in assay [5] (at 50.0 µM); 6% in assay [6] (setting [7]); 66% in assay [6] (setting [8]); 89% (active) in assay [6] (at 50.0 µM).
With `Cc1nc(-c2ccccc2)nc2c1nc(C(C)C)n2Nc1ccccc1`, the growth inhibition was -2% in assay [1] (setting [7]); 20% in assay [1] (setting [8]); 94.1% (active) in assay [1] (at 50.0 µM); -3% in assay [2] (setting [7]); 41% in assay [2] (setting [8]); 57.6% in assay [2] (at 50.0 µM). Besides, the growth inhibition was 0% in assay [3] (setting [7]); 25% in assay [3] (setting [8]); 73.8% (active) in assay [3] (at 50.0 µM); -9% in assay [4] (setting [7]); 33% in assay [4] (setting [8]); 64.8% in assay [4] (at 50.0 µM). In addition, the growth inhibition in assay [5] (setting [7]) is 3%; in assay [5] (setting [8]), 35%; in assay [5] (at 50.0 µM), 80.8% (active); in assay [6] (setting [7]) it was -4%; in assay [6] (setting [8]), 37%; in assay [6] (at 50.0 µM), 78.5% (active).
As to `Brc1cc2c(c(Br)c1Br)C(Br)(Br)C(c1ccccc1)=N2`, the growth inhibition was 6% in assay [1] (setting [7]); 80% (active) in assay [1] (setting [8]); 73.3% (active) in assay [1] (at 50.0 µM); 10% in assay [2] (setting [7]); 85% (active) in assay [2] (setting [8]); 58.1% in assay [2] (at 50.0 µM). Further, the growth inhibition in assay [3] (setting [7]) is 25%; in assay [3] (setting [8]) it was 85% (active); in assay [3] (at 50.0 µM), 78.6% (active); in assay [4] (setting [7]) it was 3%; in assay [4] (setting [8]), 32%; in assay [4] (at 50.0 µM), 60.4%. For the same compound, the growth inhibition in assay [5] (setting [7]) was 1%; in assay [5] (setting [8]), 90% (active); in assay [5] (at 50.0 µM), 27.6%; in assay [6] (setting [7]), 13%; in assay [6] (setting [8]), 89% (active); in assay [6] (at 50.0 µM), 75.3% (active).
Regarding `O=C1C(Cl)=C(Nc2cc(Cl)ccc2Cl)C(=O)c2ccccc21`, the growth inhibition is 45% in assay [1] (setting [7]); 99% (active) in assay [1] (setting [8]); 2.45% in assay [1] (at 50.0 µM); 63% in assay [2] (setting [7]); 98% (active) in assay [2] (setting [8]); 97.9% (active) in assay [2] (at 50.0 µM). Further, the growth inhibition was 68% in assay [3] (setting [7]); 100% (active) in assay [3] (setting [8]); 98.7% (active) in assay [3] (at 50.0 µM); 20% in assay [4] (setting [7]); 95% (active) in assay [4] (setting [8]); 78.8% (active) in assay [4] (at 50.0 µM). Moreover, the growth inhibition in assay [5] (setting [7]) is 96% (active); in assay [5] (setting [8]) it was 99% (active); in assay [5] (at 50.0 µM), 99.5% (active); in assay [6] (setting [7]), 64%; in assay [6] (setting [8]) it was 98% (active); in assay [6] (at 50.0 µM), 99.5% (active).
For the compound `CCCCCCCCCCCCCCCC[N+](C)(C)c1ccccc1`, the growth inhibition in assay [1] (setting [7]) is 98% (active); in assay [1] (setting [8]), 98% (active); in assay [1] (at 50.0 µM), 91.1% (active); in assay [2] (setting [7]) it was 98% (active); in assay [2] (setting [8]), 99% (active); in assay [2] (at 50.0 µM) it was 90.7% (active). Further, the growth inhibition is 99% (active) in assay [3] (setting [7]); 99% (active) in assay [3] (setting [8]); 90.4% (active) in assay [3] (at 50.0 µM); 98% (active) in assay [4] (setting [7]); 99% (active) in assay [4] (setting [8]); 86.2% (active) in assay [4] (at 50.0 µM). In addition, the growth inhibition in assay [5] (setting [7]) was 99% (active); in assay [5] (setting [8]), 99% (active); in assay [5] (at 50.0 µM), 92.8% (active); in assay [6] (setting [7]) it was 98% (active); in assay [6] (setting [8]), 98% (active); in assay [6] (at 50.0 µM), 92.2% (active).
As to `CC1=NC(c2ccccc2)(C2(c3ccccc3)C(c3ccccc3)=C2c2ccccc2)C(=O)O1` (configuration not stated), the growth inhibition in assay [1] (setting [7]) was 21%; in assay [1] (setting [8]), 21%; in assay [1] (at 50.0 µM) it was 86% (active); in assay [2] (setting [7]) it was 25%; in assay [2] (setting [8]) it was 25%; in assay [2] (at 50.0 µM) it was 88.8% (active). Further, the growth inhibition in assay [3] (setting [7]) is 28%; in assay [3] (setting [8]) it was 28%; in assay [3] (at 50.0 µM), 86.9% (active); in assay [4] (setting [7]), 23%; in assay [4] (setting [8]), 23%; in assay [4] (at 50.0 µM), 89% (active). Further, the growth inhibition in assay [5] (setting [7]) is 11%; in assay [5] (setting [8]), 11%; in assay [5] (at 50.0 µM), 34.9%; in assay [6] (setting [7]), 27%; in assay [6] (setting [8]) it was 27%; in assay [6] (at 50.0 µM) it was 86.6% (active).
